The panel holds about 79,000 compounds, 15% with a hit somewhere; the sample as a whole holds those more often. Unmarked numbers belong to inactive results. Activity calls are given as the source filed them. Rule as the data show it: active = growth inhibition above about 70%; inactive = the rest.
What was measured:
[1] = NCI Yeast Anticancer Drug Screen. Data for the rad50 strain (AID 155);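 also: 0% = growth of vehicle-only cultures of the same strain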; conditions: S. cerevisiae rad50 strain growth inhibition; at 50.0 µM; hits give high values
In short: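 Yeast carrying a defined DNA repair defect were exposed to test compounds, and growth was compared with vehicle-treated controls to give percent inhibition.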

[2] = NCI Yeast Anticancer Drug Screen. Data for the mec2-1 strain (AID 157); conditions: S. cerevisiae mec2-1 strain, at 50.0 µM, hits give high values
In short: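 Vehicle-treated cultures served as reference for growth inhibition of compound-exposed mec2-1 yeast.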

[3] = NCI Yeast Anticancer Drug Screen. Data for the sgs1 mgt1 strain (AID 161);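 also: 0% = growth of cultures given vehicle only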; conditions: S. cerevisiae sgs1 mgt1 strain, at 50.0 µM, hits give high values
In short: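 Read-out: growth inhibition vs vehicle controls. Cells: mutant yeast strain deficient in DNA damage repair.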

[4] = NCI Yeast Anticancer Drug Screen. Data for the cln2 rad14 strain (AID 165);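 also: 0% = growth equal to vehicle treated cultures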; conditions: S. cerevisiae cln2 rad14 strain, at 50.0 µM, hits give high values
In short: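 Each compound was tested on cln2 rad14 yeast. Inhibition of growth was calculated against vehicle-exposed controls.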

[5] = NCI Yeast Anticancer Drug Screen. Data for the bub3 strain (AID 167); conditions: S. cerevisiae bub3 mutant strain, at 50.0 µM, hits give high values
In short: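 Compounds were applied to a genetically altered yeast strain carrying a cell-cycle control defect. Growth inhibition was scored against vehicle-treated controls.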

[6] = NCI Yeast Anticancer Drug Screen. Data for the mlh1 rad18 strain (AID 175); conditions: S. cerevisiae mlh1 rad18 strain growth inhibition; at 50.0 µM; hits give high values
In short: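 Vehicle-treated cultures served as the reference for growth inhibition in a yeast strain carrying DNA damage repair alterations exposed to each compound.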

SMILES | growth inhibition [1] | growth inhibition [2] | growth inhibition [3] | growth inhibition [4] | growth inhibition [5] | growth inhibition [6]
FC(F)(F)c1cccc(NC2=NCCS2)c1 | -22.2% | -46.1% | 0% | -5.6% | 17.9% | -42.8%
Cc1cc(-n2c(/C=C/c3ccc(Cl)cc3)nc3cc(Cl)ccc3c2=O)on1 | -27.2% | -34.3% | -12.8% | -0.1% | -9.75% | -10.8%
CN(C1CCCC1)C1CCCC1 | -27.1% | -25.9% | -24.1% | 5.3% | 2.25% | -7.7%
Oc1c(Cl)cc(Cl)cc1C1N(Cc2ccc(N(CCCl)CCCl)cc2Cl)CCCN1Cc1ccc(N(CCCl)CCCl)cc1Cl | -0.6% | 15.6% | 18.6% | -6% | -4% | 18%
CSP(=S)(SC)SC(C)C | 19% | 1.65% | 24.1% | 27.2% | 6.5% | -4.45%
C1NCC2CNCC1O2 | 3.2% | -12.4% | -7.95% | 6.35% | 7.9% | -3.15%
CN1CCCC(O)(C(=O)c2ccccc2)C1 (configuration not stated) | 4.15% | -15.2% | 0.7% | -16% | -9.35% | 12.9%
CN(C)c1ccccc1 | 0.35% | 42.1% | 5.35% | -7.4% | 3.1% | 2.65%
Nc1c([N+](=O)[O-])cncc1[N+](=O)[O-] | -30.6% | -4.15% | -14.3% | -40.6% | -41.9% | -6.8%
O=c1cc([N+](=O)[O-])n(O)cc1[N+](=O)[O-] | 31.1% | 12.6% | 32.5% | 21.2% | -4.1% | 44.5%
COc1ccc2c(c1O)CN1CCc3cc4c(cc3C1C2)OCO4 (configuration not stated) | 40.5% | 22.1% | 28.6% | 25.9% | 43.2% | 19.9%
CC(C)c1cc(C(C)C)c(S(=O)(=O)N=[N+]=[N-])c(C(C)C)c1 | 12.6% | -0.8% | -31.4% | -8.3% | -16.9% | -7.95%
CC1=C2C(=O)C(C)(C)C=C2C(=O)[C@](C)(O)C12CC2 | 66.4% | 47.1% | 68% | 55.2% | -5.95% | 5.4%
CC1(C)OP(=O)(c2ccccc2)C=C1Br (configuration not stated) | -39.9% | -9.4% | -23.4% | -11.8% | -2.75% | -3.7%
CCCN(CCC)CCc1ccc(OC2=CCN(C)CC2)cc1 | -22.6% | -22.1% | 8.85% | 16.6% | -15.8% | -55%
CN1CCCC1c1ccc[n+](C)c1 (configuration not stated) | -2.95% | 1.85% | 5.6% | -8.65% | 2.1% | 3.35%
NCC(=O)c1ccc(O)c(O)c1 | -8.85% | -7.05% | -4.35% | 2.8% | 16.4% | -8.55%
O=C1NCC2C3CCC(O3)C12 (configuration not stated) | -6.3% | -16.1% | 7.95% | -10.2% | -17.4% | -12.1%
O=c1[nH]c2ccccc2c(=O)n1-c1ccco1 | 4.2% | -13.5% | -9% | -15.4% | -25.1% | -1.65%
c1ccc(CC[N+]23CC[N+](CCc4ccccc4)(CC2)C3)cc1 | 27.9% | 3.2% | 1.4% | -25.6% | 4.5% | 16%
Nc1ccc(P(=O)(O)O)cc1 | -7.8% | -9.55% | -11.7% | -36.1% | -1.05% | -3.95%

SMILES | growth inhibition [1] | growth inhibition [2] | growth inhibition [3] | growth inhibition [4] | growth inhibition [5] | growth inhibition [6]
NC(CCSCCF)C(=O)O (configuration not stated) | 36.9% | 8.6% | 12.8% | -2.65% | 24.4% | 35%
Cn1cnnc1N | 5.4% | 5.7% | 6.3% | 4.4% | 13.2% | 4.35%
O=C1C=CC2(C=C1)CCN=c1c(O)c3c(c(O)c12)=NC=N3 | 15.5% | 7.55% | 8.5% | 29.2% | 11.9% | -4.5%
CC(C)[C@]12O[C@H]1[C@@H]1O[C@]13[C@]1(O[C@H]1C[C@H]1C4=C(C(=O)OC4)[C@@H](O)C[C@@]13C)[C@@H]2O | -8.4% | -18.4% | 6% | -5.85% | -0.3% | -12.8%
[I][Hg][CH]1CCC2CCCC1O2 (configuration not stated) | 99.7% (active) | 99.6% (active) | 99.8% (active) | 99% (active) | 98.8% (active) | 99.7% (active)
O=c1cc(N2CCNCC2)nc2ccccn12 | 2.9% | 4.4% | 4.95% | 1.4% | 6.95% | 6.35%
O=NC1C(=O)NC(=O)NC1=O | 1.75% | -5.85% | 3.45% | 14.7% | 11.7% | -3.65%
CCC(=O)C(c1ccccc1)(c1ccccc1)C(C)CN(C)C (configuration not stated) | -8.7% | -9.2% | 9.35% | -5.55% | -4.9% | -6.35%
O=c1[nH]c(=O)c2[nH]c(N=Nc3ccc(N(CCCl)CCCl)cc3)nc2[nH]1 | 20.9% | 6.1% | 34.6% | 38.1% | 10.7% | 17.6%
CC(C)COP(=O)(Cc1ccccc1)OCC(C)C | 8.85% | 5.65% | -0.5% | 11.8% | 5% | -6.2%
C1CC[N-]CC1.CN(C)P(=O)(N(C)C)N(C)C.OO.OO.[O]=[Mo] | 11.3% | -16% | 15.6% | 17.4% | 11.9% | 15.7%
CCNC(=O)N1CC2CCC(C1)N2C | -1.15% | 7.85% | 6.45% | -39.1% | -18.8% | 8.45%
NP(=O)(OCCC(OCc1ccccc1)OCc1ccccc1)N(CCCl)CCCl (configuration not stated) | 54.6% | 9.1% | 54.6% | 48.5% | 6.2% | 31.8%
O=S=NN(CC(Cl)c1ccccc1)CC(Cl)c1ccccc1 (configuration not stated) | 10.1% | -8.5% | 19.9% | -47.5% | 22.9% | 7.7%
COc1ccc2c(C3(O)CCNCC3)c[nH]c2c1 | 0.1% | -1.3% | -3.7% | 2.75% | -3.7% | 3.8%
Cc1ccc(S(=O)(=O)OCCN2CC2)cc1 | -12% | -12.2% | -13.6% | -23.2% | -17.4% | -12.7%
CC(=O)O[C@H]1C(=O)[C@@]2(C)[C@H]([C@H](OC(=O)c3ccccc3)[C@@]3(O)C[C@H](O)C(C)=C1C3(C)C)[C@]1(OC(C)=O)CO[C@@H]1C[C@@H]2O | 8.05% | -10.9% | 6% | 8.35% | 12.5% | -0.15%
CCC1C(=O)NC(=O)N(c2ccccc2)C1=O (configuration not stated) | 13.7% | -8.3% | -3.25% | -39.4% | 3.1% | -6%
CSc1ccc([As](=O)(O)O)cc1 | 15.2% | 4.45% | 30.9% | 24.3% | -18.1% | 46.5%
Nc1ccc(Sc2ccc(N)cc2)cc1 | 15.5% | 0.35% | -0.6% | -53.1% | -8.25% | 23.1%
CCOc1cc(OCC)c(OCC)cc1/C=C/[N+](=O)[O-] | 90% (active) | 92.7% (active) | 93.7% (active) | 77% (active) | 89.5% (active) | 95.2% (active)

From PubChem BioAssay (NCI)
